Measured values as given in PubChem BioAssay (NCATS).
Where “and” joins values, the source holds several entries; their conditions need not be identical. Equal values may be shown once. Results filed as inconclusive are left out. Calls of active or inactive are those of the source. Unless noted, calls come from the whole dose curve; as a rule, active = well fitted curve in either direction with a large enough effect (not every such curve was filed as active); inconclusive = small, poorly fitted or top-dose-only effect, or another doubt; inactive = flat fitted curve, though single readings scatter.

Columns and labels:
[1] = target: Cytochrome P450 1A2 (Homo sapiens) (UniProt P05177); assay: p450-cyp1a2 (AID 410; calls by dose curve; note: potency is the fitted concentration of half-maximal effect;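 for activity change, negative = inhibition: -100% = full effect of reference inhibitor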)
Cytochrome P450 1A2 (Homo sapiens), sequence (P05177 whole entry, looked up): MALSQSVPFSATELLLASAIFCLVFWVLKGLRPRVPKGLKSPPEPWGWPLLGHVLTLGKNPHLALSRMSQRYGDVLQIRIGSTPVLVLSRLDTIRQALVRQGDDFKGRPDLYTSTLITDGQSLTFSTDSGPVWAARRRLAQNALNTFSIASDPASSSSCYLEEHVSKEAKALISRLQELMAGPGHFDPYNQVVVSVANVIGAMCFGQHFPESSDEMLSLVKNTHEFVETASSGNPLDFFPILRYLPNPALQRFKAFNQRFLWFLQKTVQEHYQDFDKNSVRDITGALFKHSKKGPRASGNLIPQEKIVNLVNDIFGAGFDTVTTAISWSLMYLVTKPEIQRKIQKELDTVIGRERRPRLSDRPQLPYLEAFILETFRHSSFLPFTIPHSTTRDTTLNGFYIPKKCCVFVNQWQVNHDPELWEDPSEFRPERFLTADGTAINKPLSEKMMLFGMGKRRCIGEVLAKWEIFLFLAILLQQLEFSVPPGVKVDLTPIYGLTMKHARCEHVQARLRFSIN
Procedure, shortened: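 Human CYP1A2 (20nM) demethylated Luciferin-ME at its Km (100uM) in 100mM KPO4. After 10 min compound preincubation, NADPH regeneration ran the reaction 60 min at room temperature. Luciferin was read by luminescence, normalized to 57 uM furafylline.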

[2] = NFAT Signaling Pathway (AID 444); details: Jurkat NFAT-bla M1, carbachol, beta-lactamase ratio, 5 h; at 17.2 µM (top of the series);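 note: carbachol stimulus at about its EC50 of 1 µM final; % is set by controls: 0 for no effect and ±100 for the full control effect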
Procedure, shortened: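 Jurkat cells carrying an NFAT-driven β-lactamase reporter and co-transfected muscarinic M1 receptor were treated with compound plus carbachol (1 uM final, an EC50 level) for 5 h at 37 °C. CCF4 loading followed for 1 h at RT; 460/530 nm ratio gave %activity.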

[3] = Stat Signaling Pathway (AID 446);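 note: ME-180 cervical cancer cells given 40 pM IL-6 alongside compound; SIE-controlled beta-lactamase reporter measured as 460/530 nm FRET emission ratio; % is set by controls: 0 for no effect and ±100 for the full control effect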
Procedure, shortened: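 IL-6/STAT signaling read in ME-180 cells via an SIE beta-lactamase reporter. Stimulus was 40 pM IL-6 (its AC50) for 5 hrs, so both activation and inhibition register.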

[4] = target: Glucocorticoid receptor (Homo sapiens) (UniProt P04150); assay: GR-GFP Redistribution (AID 450;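 active = compounds whose dose series gives a full or clear partial fitted curve of increased nuclear translocation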; note: potency is the fitted concentration of half-maximal effect); details: U2OS GR-GFP nuclear translocation, laser cytometry, 2 h
Glucocorticoid receptor (Homo sapiens), sequence (P04150 whole entry, looked up, the tested form may be a part): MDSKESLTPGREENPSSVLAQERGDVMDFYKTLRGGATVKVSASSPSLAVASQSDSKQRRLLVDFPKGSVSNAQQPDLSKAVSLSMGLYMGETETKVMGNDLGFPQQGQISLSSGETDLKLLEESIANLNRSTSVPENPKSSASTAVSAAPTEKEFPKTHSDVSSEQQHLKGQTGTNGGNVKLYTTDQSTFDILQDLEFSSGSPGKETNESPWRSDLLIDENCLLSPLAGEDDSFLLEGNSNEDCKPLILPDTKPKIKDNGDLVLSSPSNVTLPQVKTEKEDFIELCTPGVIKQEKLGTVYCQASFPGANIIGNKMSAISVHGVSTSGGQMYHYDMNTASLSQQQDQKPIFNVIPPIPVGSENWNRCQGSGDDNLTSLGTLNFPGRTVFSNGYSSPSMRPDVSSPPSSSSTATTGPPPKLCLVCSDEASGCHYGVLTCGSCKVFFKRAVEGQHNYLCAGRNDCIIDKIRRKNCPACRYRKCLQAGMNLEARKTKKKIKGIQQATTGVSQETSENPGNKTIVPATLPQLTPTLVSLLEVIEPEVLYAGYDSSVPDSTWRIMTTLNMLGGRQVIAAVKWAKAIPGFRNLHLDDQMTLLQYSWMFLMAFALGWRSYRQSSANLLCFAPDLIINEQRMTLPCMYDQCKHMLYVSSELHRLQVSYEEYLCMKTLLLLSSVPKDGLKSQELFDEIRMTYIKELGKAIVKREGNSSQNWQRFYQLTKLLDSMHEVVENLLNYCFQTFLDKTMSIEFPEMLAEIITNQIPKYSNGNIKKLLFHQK

[5] = target: Glucocorticoid receptor (Homo sapiens) (UniProt P04150); assay: GR-EFC Redistribution (AID 451; calls by dose curve; note: potency is the fitted concentration of half-maximal effect); details: CHO-K1 GR-EFC translocation, beta-gal luminescence, 2 h
Procedure, shortened: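 CHO-K1 cells stably expressing nuclear-localized β-gal enzyme acceptor and GR fused C-terminally to the enzyme donor fragment; ligand-driven nuclear translocation restores β-gal by complementation. Compounds titrated up to 46 uM final, 2 h at 37 °C; luminescence read.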

[6] = target: Mitogen-activated protein kinase 10 (Mus musculus) (UniProt Q61831); assay: JNK3 AlphaScreen Assay (AID 530);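 note: kinase came from lysate of stimulated human HepG2 cells; signal reports phosphorylation of biotinylated GST-cJun 1-79 at Ser73 with 10 µM ATP; % is set by controls: 0 for no effect and ±100 for the full control effect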
Procedure, shortened: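 JNK3 came from HepG2 lysates pre-activated with IL-1beta and TNF-alpha and phosphorylated biotinylated GST-cJun (1-79) at 10 uM ATP, pH 7.6, room temperature. Compounds were titrated. AlphaScreen signal used anti-phospho-cJun (Ser73) antibody.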

[7] = qHTS Assay for Lipid Storage Modulators (AID 1519; calls by dose curve); details: Drosophila S3 cells, BODIPY lipid droplet/cell ratio, laser cytometry, cells loaded with oleic acid; for activity change, negative = inhibition: at 25.7 µM (top of the series)
Procedure, shortened: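 Cells seeded at 5,000 per well were treated with compounds over a concentration series and loaded with oleic acid (400 uM, as added). Lipid droplet fluorescence (488 nm excitation, 500-530 nm channel) was read by laser-scanning cytometry and normalized to 20 uM Triacsin C.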

[8] = target: Ubiquitin carboxyl-terminal hydrolase 1 (Homo sapiens) (UniProt O94782); assay: Inhibitors of USP1/UAF1: Pilot qHTS (AID 504865; active = well fitted curve in the direction sought with a large enough effect; an effect the other way counts as inactive or inconclusive; note: nearly all actives have a fitted effect of over 35% in size; note: potency is the fitted concentration of half-maximal effect)
Ubiquitin carboxyl-terminal hydrolase 1 (Homo sapiens), sequence (O94782 whole entry, looked up): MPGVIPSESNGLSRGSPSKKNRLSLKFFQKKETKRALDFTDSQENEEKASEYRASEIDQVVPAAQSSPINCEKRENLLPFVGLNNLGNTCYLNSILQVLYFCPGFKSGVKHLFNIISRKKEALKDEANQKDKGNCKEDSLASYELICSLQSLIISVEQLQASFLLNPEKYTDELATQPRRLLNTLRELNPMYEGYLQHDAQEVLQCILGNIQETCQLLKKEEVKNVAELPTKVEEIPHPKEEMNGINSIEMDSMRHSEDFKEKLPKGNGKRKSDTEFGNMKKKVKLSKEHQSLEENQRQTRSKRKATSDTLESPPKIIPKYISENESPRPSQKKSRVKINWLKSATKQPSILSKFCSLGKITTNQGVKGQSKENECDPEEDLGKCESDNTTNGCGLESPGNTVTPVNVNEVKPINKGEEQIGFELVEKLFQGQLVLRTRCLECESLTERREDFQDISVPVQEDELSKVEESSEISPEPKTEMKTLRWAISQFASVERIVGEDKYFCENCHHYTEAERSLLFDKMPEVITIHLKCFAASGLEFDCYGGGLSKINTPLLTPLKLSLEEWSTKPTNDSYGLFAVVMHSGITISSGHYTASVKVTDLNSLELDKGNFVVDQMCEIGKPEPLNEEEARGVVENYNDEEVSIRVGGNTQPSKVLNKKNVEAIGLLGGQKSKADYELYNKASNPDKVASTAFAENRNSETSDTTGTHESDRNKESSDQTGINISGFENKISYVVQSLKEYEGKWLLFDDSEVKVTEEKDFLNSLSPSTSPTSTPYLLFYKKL
Procedure, shortened: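 Deubiquitinase activity followed as kinetic rhodamine fluorescence release from 150 nM Ub-Rho. 1 nM USP1/UAF1 with compound, after 15 min room-temperature preincubation, in HEPES pH 7.8 buffer containing TCEP, EDTA, BSA and Tween-20.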

[9] = AP1 Signaling Pathway (AID 357); note: % is set by controls: 0 for no effect and ±100 for the full control effect
Procedure, shortened: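 ME-180 cells with beta-lactamase reporter under AP-1 response element, stimulated with EC50 EGF; compounds tested in titration series, 5 h at 37 °C. CCF4 substrate added 2.5 h at room temperature; 460/530 nm emission ratio gave %activity and AC50.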

[10] = target: 3',5'-cyclic-AMP phosphodiesterase 4B (Homo sapiens) (UniProt Q07343); assay: qHTS Assay for Inhibitors of PDE-IV (AID 607; active = well fitted activation curve with a large enough effect in the main read-out, with a control signal flat, not every such curve was filed as active; note: % of control where 0% means no effect)
3',5'-cyclic-AMP phosphodiesterase 4B (Homo sapiens), sequence (Q07343 whole entry, looked up): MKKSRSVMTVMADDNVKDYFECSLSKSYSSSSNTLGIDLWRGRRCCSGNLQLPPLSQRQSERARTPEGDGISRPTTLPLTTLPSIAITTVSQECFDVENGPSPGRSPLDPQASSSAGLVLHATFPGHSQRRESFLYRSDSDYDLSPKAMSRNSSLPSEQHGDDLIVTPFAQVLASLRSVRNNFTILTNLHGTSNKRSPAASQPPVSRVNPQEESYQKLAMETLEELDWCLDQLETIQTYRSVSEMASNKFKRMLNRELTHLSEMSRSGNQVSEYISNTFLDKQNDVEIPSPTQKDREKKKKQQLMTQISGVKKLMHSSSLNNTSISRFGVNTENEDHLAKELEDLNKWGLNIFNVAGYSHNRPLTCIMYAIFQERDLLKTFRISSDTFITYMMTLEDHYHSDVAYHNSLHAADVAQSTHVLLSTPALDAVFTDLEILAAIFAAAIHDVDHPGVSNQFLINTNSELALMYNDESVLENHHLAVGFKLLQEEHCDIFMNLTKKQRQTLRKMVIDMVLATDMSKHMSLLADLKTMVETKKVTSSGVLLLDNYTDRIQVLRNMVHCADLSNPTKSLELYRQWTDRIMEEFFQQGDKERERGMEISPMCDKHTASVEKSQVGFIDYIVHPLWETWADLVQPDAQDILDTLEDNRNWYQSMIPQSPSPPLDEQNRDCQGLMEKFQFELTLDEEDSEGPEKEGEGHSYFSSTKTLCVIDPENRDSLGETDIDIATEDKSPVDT
Procedure, shortened: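 Live HEK293 cells with a modified cyclic nucleotide-gated (CNG) channel report intracellular cAMP via membrane-potential dye fluorescence (ex 535/em 590 nm). Endogenous PDE-IV was targeted. Compounds were tested at up to 22.9 uM final; RO 20-1724 100 uM served as control.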

[11] = target: Cytochrome P450 3A4 (Homo sapiens) (UniProt P08684); assay: qHTS Assay for Activators of Cytochrome P450 3A4 (AID 885; active = well fitted curve in the direction sought with a large enough effect; an effect the other way counts as inactive or inconclusive; note: nearly all actives have a fitted effect of over 65% in size)
Cytochrome P450 3A4 (Homo sapiens), sequence (P08684 whole entry, looked up): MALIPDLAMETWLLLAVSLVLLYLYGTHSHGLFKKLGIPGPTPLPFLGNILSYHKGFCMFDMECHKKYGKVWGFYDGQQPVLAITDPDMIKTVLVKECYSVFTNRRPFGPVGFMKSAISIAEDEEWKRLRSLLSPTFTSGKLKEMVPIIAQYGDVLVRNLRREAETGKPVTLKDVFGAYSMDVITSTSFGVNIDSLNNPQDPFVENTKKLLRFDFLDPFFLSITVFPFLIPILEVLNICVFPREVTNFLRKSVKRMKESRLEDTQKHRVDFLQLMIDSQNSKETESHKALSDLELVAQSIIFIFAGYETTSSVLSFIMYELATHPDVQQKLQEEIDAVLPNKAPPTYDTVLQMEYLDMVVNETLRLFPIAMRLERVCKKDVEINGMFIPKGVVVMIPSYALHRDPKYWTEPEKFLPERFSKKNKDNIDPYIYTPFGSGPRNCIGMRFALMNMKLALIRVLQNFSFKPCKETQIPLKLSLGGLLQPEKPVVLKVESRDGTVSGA
Procedure, shortened: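 Quantitative HTS format: compounds preincubated with 20nM human CYP3A4 and Luciferin-PPXE substrate at KM, reaction started by NADPH regeneration, stopped after 60 min, luciferase luminescence read 20 min later.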

[12] = target: ATP-dependent 6-phosphofructokinase (Trypanosoma brucei brucei) (UniProt O15648); assay: qHTS Assay to Find Inhibitors of T. brucei phosphofructokinase: hit validation (AID 492961; active = well fitted curve in the direction sought with a large enough effect; an effect the other way counts as inactive or inconclusive)
ATP-dependent 6-phosphofructokinase (Trypanosoma brucei brucei), sequence (O15648 whole entry, looked up): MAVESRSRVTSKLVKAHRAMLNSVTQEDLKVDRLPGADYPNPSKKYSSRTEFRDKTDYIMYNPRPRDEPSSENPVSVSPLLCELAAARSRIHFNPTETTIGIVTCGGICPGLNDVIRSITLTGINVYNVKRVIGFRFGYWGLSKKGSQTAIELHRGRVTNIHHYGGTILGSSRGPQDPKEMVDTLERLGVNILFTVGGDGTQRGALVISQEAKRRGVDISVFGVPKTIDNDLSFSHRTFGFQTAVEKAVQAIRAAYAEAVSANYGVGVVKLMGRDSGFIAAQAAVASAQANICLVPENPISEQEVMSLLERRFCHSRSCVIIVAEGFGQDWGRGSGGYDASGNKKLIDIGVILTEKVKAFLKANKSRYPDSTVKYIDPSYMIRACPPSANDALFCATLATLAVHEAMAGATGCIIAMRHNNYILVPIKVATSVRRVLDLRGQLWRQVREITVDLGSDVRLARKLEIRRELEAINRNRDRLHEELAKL
Procedure, shortened: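 PFK 1.25 nM, F6P 0.5 mM, ATP 0.1 mM, MgCl2 5 mM, 0.1 M TEA pH 8.0, Tween20 0.01%, BSA 0.1%; 45 min RT. ADP-Glo two-step detection, luminescence. qHTS titration; curve fitting with curve-class categorization.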

[13] = target: Luciferin 4-monooxygenase (Photinus pyralis) (UniProt P08659); assay: Biochemical firefly luciferase enzyme assay for NPC (AID 624030; active = well fitted curve in the direction sought with a large enough effect; an effect the other way counts as inactive or inconclusive;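 note: purified P. pyralis luciferase at 10 nM with luciferin and ATP substrate; 0% = DMSO and -100% = full luciferase inhibition by PTC124 control; nearly all actives have a fitted effect of over 70% in size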)
Luciferin 4-monooxygenase (Photinus pyralis), sequence (P08659 whole entry, looked up): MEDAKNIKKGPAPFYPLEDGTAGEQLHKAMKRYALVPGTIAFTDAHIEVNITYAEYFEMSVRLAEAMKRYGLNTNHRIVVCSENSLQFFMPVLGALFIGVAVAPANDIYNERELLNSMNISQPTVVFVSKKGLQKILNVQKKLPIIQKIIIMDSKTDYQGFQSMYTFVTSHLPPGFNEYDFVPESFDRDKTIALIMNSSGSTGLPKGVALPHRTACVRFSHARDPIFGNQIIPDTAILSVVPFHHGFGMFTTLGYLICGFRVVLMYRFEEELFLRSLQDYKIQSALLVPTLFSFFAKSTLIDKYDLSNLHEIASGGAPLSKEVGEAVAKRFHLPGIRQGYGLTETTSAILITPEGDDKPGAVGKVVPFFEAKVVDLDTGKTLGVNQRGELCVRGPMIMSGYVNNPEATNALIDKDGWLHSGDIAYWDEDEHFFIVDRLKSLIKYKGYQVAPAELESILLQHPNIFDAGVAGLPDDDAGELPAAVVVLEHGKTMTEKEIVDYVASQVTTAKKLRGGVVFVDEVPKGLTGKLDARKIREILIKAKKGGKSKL
Procedure, shortened: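 Counter-screen for direct inhibition of the luciferase enzyme by approved-drug library compounds, run at 10 nM enzyme in 50 mM Tris acetate (final). Luminescence was read within 5 min of enzyme-buffer addition and normalized to PTC124 versus DMSO (0%).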

[14] = qHTS profiling for inhibitors of Plasmodium falciparum proliferation (AID 504749; active = well fitted curve in the direction sought with a large enough effect; an effect the other way counts as inactive or inconclusive;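 note: 0% = DMSO vehicle and full inhibition = artemisinin control; nearly all actives have a fitted effect of over 60% in size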); details: P. falciparum in erythrocytes, SYBR Green DNA, 72 h, at 12.8 µM (top of the series)
Procedure, shortened: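 P. falciparum-infected erythrocytes (0.3% parasitemia, 2.5% hematocrit final) were exposed to compounds for 72 h at 37 C in 5% CO2, then lysed with SYBR Green buffer overnight at room temperature; parasite DNA fluorescence was normalized to artemisinin and DMSO controls.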

[15] = measured here: cell count channel max response
[16] = measured here: lipid channel max response

| Compound | Potency [1] | activity change, negative = inhibition [2] | outcome [3] | Potency [4] | Potency [5] | outcome [6] | activity change, negative = inhibition [7] | max response [7, 15] [%] | max response [7, 16] [%] | Potency [8] | outcome [9] | Potency [10] | Potency [11] | Potency [12] | Potency [13] | activity, negative = inhibition ([14]; parasite line A) | activity, negative = inhibition ([14]; parasite line B) |
| --- | --- | --- | --- | --- | --- | --- | --- | --- | --- | --- | --- | --- | --- | --- | --- | --- | --- |
| COc1ccc(C(=O)OC2C[C@H]3CC[C@@H](C2)N3C)cc1OC (some centres not stated) | inactive | -18.9% (inactive) | inactive | > 20.6 µM (inactive) | > 20.6 µM (inactive) | inactive | 0.262% (inactive) | -3.69 | -3.27 | inactive | – | – | – | – | – | – | – |
| CN1C[C@H](CO)C=C2c3cccc4[nH]cc(c34)C[C@@H]21 | – | – | inactive | > 20.6 µM (inactive) | > 20.6 µM (inactive) | inactive | 0.712% (inactive) | -6.66 | -5.9 | 31.6 µM (active) | inactive | inactive | inactive | – | – | – | – |
| O=C1C=C2C=C[C@H]3C[C@@]2(O1)[C@H]1CCCCN31 | inactive | – | inactive | > 20.6 µM (inactive) and > 46 µM (inactive) | > 20.6 µM (inactive) and > 46 µM (inactive) | inactive | -1.11% (inactive) | -16.7 | -17.3 | inactive | – | inactive | – | – | – | – | – |
| CN1[C@@H](C[C@@H](O)c2ccccc2)CCC[C@@H]1C[C@H](O)c1ccccc1 | 5.01 µM (active) | – | inactive | > 20.6 µM (inactive) | > 20.6 µM (inactive) | inactive | -1.73% (inactive) | 3.31 | 0.966 | inactive | inactive | inactive | – | – | – | – | – |
| C[C@@H]1O[C@H](O[C@@H]2C=C3CC[C@H]4[C@@H](CC[C@]5(C)[C@@H](c6ccc(=O)oc6)CC[C@]45O)[C@@]3(C)CC2)[C@@H](O)[C@H](O)[C@@H]1O | inactive | -39.6% (active) | – | > 20.6 µM (inactive) | > 20.6 µM (inactive) | inactive | -8.45% (inactive) | -11.6 | -25.4 | – | – | – | – | inactive | inactive | -2.59% (inactive) | -11.4% (inactive) |
| C#C[C@@]1(O)CC[C@@H]2[C@@H]3CCC4=CC(=O)CC[C@@]4(C)[C@H]3CC[C@]21C | – | -15.1% (inactive) | inactive | 0.155 µM (active) | > 20.6 µM (inactive) | inactive | -1.74% (inactive) | -8.16 | -11.2 | – | inactive | inactive | – | – | – | – | – |
| C[C@@]12CC[C@H](O)C[C@@H]1CC[C@H]1[C@@H]2C[C@@H](O)[C@]2(C)[C@@H](C3=CC(=O)OC3)CC[C@]12O | inactive | – | inactive | > 20.6 µM (inactive) | > 20.6 µM (inactive) | – | -4.23% (inactive) | -5.31 | -9.41 | inactive | – | – | – | – | – | – | – |
| CCN[C@]1(c2cccs2)CCCCC1=O | – | -19.9% (inactive) | inactive | > 20.6 µM (inactive) | > 20.6 µM (inactive) | inactive | 0.601% (inactive) | -13.4 | -12.8 | – | inactive | inactive | – | inactive | inactive | -1.5% (inactive) | -1.41% (inactive) |
| CO[C@@H](C)[C@](O)(C(=O)OCC1=CCN2CC[C@@H](O)[C@H]12)C(C)C | inactive | – | inactive | > 20.6 µM (inactive) | > 20.6 µM (inactive) | – | -0.0062% (inactive) | -11.3 | -10.6 | inactive | inactive | inactive | – | – | – | – | – |
| COc1cc2c(cc1O)C[C@H]1c3c(cc(O)c(OC)c3-2)CCN1C | 2.51 µM (active) | -8.08% (inactive) | inactive | > 20.6 µM (inactive) and > 46 µM (inactive) | > 20.6 µM (inactive) and > 46 µM (inactive) | inactive | 0.193% (inactive) | 3.24 | 4.01 | – | – | – | inactive | – | – | – | – |
| COc1cc2c(cc1O)[C@H]1Cc3ccc(OC)c(O)c3CN1CC2 | 15.8 µM (active) | – | inactive | > 20.6 µM (inactive) | > 20.6 µM (inactive) | inactive | -1.48% (inactive) | -2.59 | -3.7 | – | inactive | inactive | inactive | – | – | – | – |
| CC1=CC(=O)C2=C(C)C[C@@H](O)[C@@H]3[C@@H](OC(=O)[C@H]3C)[C@H]12 | – | -5.22% (inactive) | inactive | > 20.6 µM (inactive) | > 20.6 µM (inactive) | – | -1.62% (inactive) | -12.9 | -12 | inactive | inactive | – | – | – | – | – | – |
| O=C(NCNC(=O)N[C@H]1C(=O)NC(=O)N1CO)N[C@H]1C(=O)NC(=O)N1CO | – | -14% (inactive) | inactive | > 20.6 µM (inactive) | > 20.6 µM (inactive) | inactive | -1.29% (inactive) | -9.3 | -8.35 | inactive | inactive | – | – | – | – | – | – |
| C[C@H]1CC[C@@]2(NC1)O[C@@H]1C[C@H]3[C@@H]4CC=C5C[C@@H](O)CC[C@]5(C)[C@@H]4CC[C@]3(C)[C@@H]1[C@@H]2C | inactive | 7.82% (inactive) | inactive | > 20.6 µM (inactive) | > 20.6 µM (inactive) | inactive | -1.61% (inactive) | 0.522 | -7.85 | inactive | – | inactive | – | – | – | – | – |
